Among all 5,500 compounds or so, about 2,000 (36%) were called active. Another 18% or so got no clear call; they are omitted. Rule as the data show it: active = normalized growth mostly below about 0.91 (no sharp cut-off); inconclusive = no clear call, values can overlap the other calls; inactive = mostly above about 0.92. The list shows a part of the results.
Assay: chemical genetic growth profiling, strain panel (AID 1159580);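 also: tested at 20 µM; growth read once vehicle control cultures reached saturation at 30 °C; 1 = growth at the plate median or of vehicle wells; lower values mean less growth of the strain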
Details: growth OD

Measured: normalized growth

Nc1nc(/C(=C/CC(=O)O)C(=O)N[C@@H]2C(=O)N3C(C(=O)O)=CCS[C@H]23)cs1
inactive: S. cerevisiae deletion strains, locus YJR075W, strain HOC1, active compounds read low 1.01 | S. cerevisiae deletion strains, locus YKL009W, strain mrt4, active compounds read low 0.986 | S. cerevisiae deletion strains, locus YKL068W, active compounds read low 0.997 | S. cerevisiae deletion strains, locus YKL085W, strain MDH1 (second series), active compounds read low 0.987 | S. cerevisiae deletion strains, locus YKL085W, strain MDH1, active compounds read low 0.987 | S. cerevisiae deletion strains, locus YKL160W, strain elf1, active compounds read low 0.993 | S. cerevisiae deletion strains, locus YKL190W, strain CNB1, active compounds read low 1.01 | S. cerevisiae deletion strains, locus YKR001C, strain vps1, active compounds read low 0.981 | S. cerevisiae deletion strains, locus YKR026C, strain gcn3, active compounds read low 1 | S. cerevisiae deletion strains, locus YKR091W, strain srl3, active compounds read low 1.01 | S. cerevisiae deletion strains, locus YLL001W, strain dnm1, active compounds read low 1.01 | S. cerevisiae deletion strains, locus YLL026W, active compounds read low 1.01 | S. cerevisiae deletion strains, locus YLL041C, strain sdh2, active compounds read low 1.01 | S. cerevisiae deletion strains, locus YLR027C, strain aat2, active compounds read low 1.01 | S. cerevisiae deletion strains, locus YLR039C, strain RIC1, active compounds read low 1.03 | S. cerevisiae deletion strains, locus YLR058C, strain SHM2, active compounds read low 0.996 | S. cerevisiae deletion strains, locus YLR102C, strain apc9, active compounds read low 0.996 | S. cerevisiae deletion strains, locus YLR113W, strain HOG1, active compounds read low 0.998 | S. cerevisiae deletion strains, locus YLR221C, strain rsa3, active compounds read low 1.01 | S. cerevisiae deletion strains, locus YLR258W, strain gsy2, active compounds read low 0.999 | S. cerevisiae deletion strains, locus YLR262C, strain YPT6 (second series), active compounds read low 1.03 | S. cerevisiae deletion strains, locus YLR262C, strain YPT6, active compounds read low 1.02 | S. cerevisiae deletion strains, locus YLR268W, strain sec22, active compounds read low 0.987 | S. cerevisiae deletion strains, locus YLR320W, strain mms22, active compounds read low 1.01 | S. cerevisiae deletion strains, locus YLR330W, strain CHS5, active compounds read low 0.99 | S. cerevisiae deletion strains, locus YLR342W, strain FKS1 (second series), active compounds read low 1 | S. cerevisiae deletion strains, locus YLR342W, strain FKS1, active compounds read low 1.01 | S. cerevisiae deletion strains, locus YLR357W, strain rsc2, active compounds read low 1.01 | S. cerevisiae deletion strains, locus YLR370C, strain arc18, active compounds read low 1 | S. cerevisiae deletion strains, locus YLR371W, strain rom2, active compounds read low 0.995 | S. cerevisiae deletion strains, locus YLR384C, strain iki3, active compounds read low 0.997 | S. cerevisiae deletion strains, locus YLR418C, strain cdc73, active compounds read low 1 | S. cerevisiae deletion strains, locus YML016C, strain PPZ1, active compounds read low 0.984 | S. cerevisiae deletion strains, locus YML032C, strain rad52, active compounds read low 0.997 | S. cerevisiae deletion strains, locus YML120C, strain ndi1, active compounds read low 1 | S. cerevisiae deletion strains, locus YML124C, strain tub3, active compounds read low 0.982 | S. cerevisiae deletion strains, locus YMR058W, strain fet3, active compounds read low 0.998 | S. cerevisiae deletion strains, locus YMR078C, strain ctf18, active compounds read low 0.991 | S. cerevisiae deletion strains, locus YMR125W, strain sto1, active compounds read low 1.01 | S. cerevisiae deletion strains, locus YMR129W, active compounds read low 1.01 | S. cerevisiae deletion strains, locus YMR205C, strain PFK2, active compounds read low 1.01 | S. cerevisiae deletion strains, locus YMR223W, strain ubp8, active compounds read low 1 | S. cerevisiae deletion strains, locus YMR231W, strain pep5, active compounds read low 1.01 | S. cerevisiae deletion strains, locus YMR263W, strain SAP30, active compounds read low 1.01 | S. cerevisiae deletion strains, locus YMR307W, strain GAS1, active compounds read low 0.996 | S. cerevisiae deletion strains, locus YNL067W, strain RPL9B, active compounds read low 1.03 | S. cerevisiae deletion strains, locus YNL071W, strain lat1, active compounds read low 1 | S. cerevisiae deletion strains, locus YNL128W, strain TEP1, active compounds read low 1.01 | S. cerevisiae deletion strains, locus YNL153C, strain GIM3, active compounds read low 0.995 | S. cerevisiae deletion strains, locus YNL183C, strain NPR1, active compounds read low 0.961 | S. cerevisiae deletion strains, locus YNL209W, strain ssb2, active compounds read low 0.994 | S. cerevisiae deletion strains, locus YNL233W, strain BNI4, active compounds read low 0.993 | S. cerevisiae deletion strains, locus YNL248C, strain rpa49, active compounds read low 1.01 | S. cerevisiae deletion strains, locus YNL250W, strain rad50, active compounds read low 0.987 | S. cerevisiae deletion strains, locus YNL271C, strain bni1, active compounds read low 0.987 | S. cerevisiae deletion strains, locus YNL298W, strain CLA4, active compounds read low 0.984 | S. cerevisiae deletion strains, locus YNL307C, strain MCK1, active compounds read low 0.998 | S. cerevisiae deletion strains, locus YNL322C, strain KRE1 (second series), active compounds read low 1.01 | S. cerevisiae deletion strains, locus YNL322C, strain KRE1, active compounds read low 0.994 | S. cerevisiae deletion strains, locus YNR049C, strain mso1, active compounds read low 1 | S. cerevisiae deletion strains, locus YNR052C, strain pop2, active compounds read low 0.983 | S. cerevisiae deletion strains, locus YOL006C, strain TOP1, active compounds read low 1.02 | S. cerevisiae deletion strains, locus YOL012C, strain htz1 2.11 | S. cerevisiae deletion strains, locus YOL147C, strain pex11, active compounds read low 0.997 | S. cerevisiae deletion strains, locus YOR001W, strain rrp6, active compounds read low 1.01 | S. cerevisiae deletion strains, locus YOR061W, strain CKA2, active compounds read low 0.984 | S. cerevisiae deletion strains, locus YOR069W, strain VPS5, active compounds read low 0.993 | S. cerevisiae deletion strains, locus YOR070C, strain gyp1, active compounds read low 1 | S. cerevisiae deletion strains, locus YOR080W, strain dia2, active compounds read low 1.01 | S. cerevisiae deletion strains, locus YOR083W, strain WHI5, active compounds read low 1.01 | S. cerevisiae deletion strains, locus YOR106W, strain vam3, active compounds read low 1.02 | S. cerevisiae deletion strains, locus YOR136W, strain idh2, active compounds read low 0.983 | S. cerevisiae deletion strains, locus YOR144C, strain elg1, active compounds read low 0.988 | S. cerevisiae deletion strains, locus YOR184W, strain ser1, active compounds read low 0.999 | S. cerevisiae deletion strains, locus YOR231W, strain MKK1, active compounds read low 0.986 | S. cerevisiae deletion strains, locus YOR265W, strain rbl2, active compounds read low 1.01 | S. cerevisiae deletion strains, locus YOR270C, strain vph1, active compounds read low 1.06 | S. cerevisiae deletion strains, locus YOR290C, strain snf2, active compounds read low 0.995 | S. cerevisiae deletion strains, locus YOR316C, strain cot1, active compounds read low 0.992 | S. cerevisiae deletion strains, locus YPL051W, strain arl3, active compounds read low 1 | S. cerevisiae deletion strains, locus YPL055C, strain LGE1, active compounds read low 1.01 | S. cerevisiae deletion strains, locus YPL078C, strain atp4, active compounds read low 1 | S. cerevisiae deletion strains, locus YPL106C, strain sse1, active compounds read low 1.01 | S. cerevisiae deletion strains, locus YPL240C, strain hsp82, active compounds read low 1.01 | S. cerevisiae deletion strains, locus YPL241C, strain CIN2, active compounds read low 0.993 | S. cerevisiae deletion strains, locus YPL256C, strain CLN2, active compounds read low 0.961 | S. cerevisiae deletion strains, locus YPR119W, strain clb2, active compounds read low 0.997 | S. cerevisiae deletion strains, locus YPR141C, strain kar3, active compounds read low 0.99 | S. cerevisiae deletion strains, locus YPR163C, strain tif3, active compounds read low 0.982 | S. cerevisiae deletion strains, locus YPR167C, strain met16, active compounds read low 0.991 | S. cerevisiae deletion strains, strain wtn01, active compounds read low 0.985 | S. cerevisiae strains, strain wild type, active compounds read low 1.01
